# Source: PubChem BioAssay (Tox21)
# Records with an inconclusive call do not appear. Entries that show only a call come without a potency. Activity calls are given as the source filed them. Unless noted, calls come from the whole dose curve; as a rule, active = well fitted curve in the direction sought with a large enough effect in the repeat runs; inconclusive = weak or mixed curves; inactive = no such curve, though single readings can be large; an effect the other way counts as inactive or inconclusive.
# Key:
# [1] = qHTS assay to identify aromatase inhibitors - cell viability counter screen (AID 743084);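 note: cells stimulated with testosterone during compound exposure; nearly all actives have a fitted effect of over 55% in size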
# [2] = target: Aryl hydrocarbon receptor (Homo sapiens) (UniProt P35869); experiment: qHTS assay to identify small molecule that activate the aryl hydrocarbon receptor (AhR) signaling pathway (AID 743085); note: nearly all actives have a fitted effect of over 15% in size; note: potency is the fitted concentration of half-maximal effect;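 for activation: HG2L7.5c1 human HepG2 liver cells with stably integrated DRE-driven firefly reporter; series mostly up to about 70 µM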
# Method in brief: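 HepG2 cells (HG2L7.5c1) stably carrying a firefly luciferase reporter driven by 20 dioxin responsive elements were exposed to compound for 24 h at 37C after a 5 h settling period; luminescence rise (ONE-Glo) indicated activation.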
# [3] = qHTS assay to identify small molecule that activate the aryl hydrocarbon receptor (AhR) signaling pathway - cell viability counter screen (AID 743086);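 note: HepG2 liver cells carrying the AhR DRE luciferase reporter; series mostly up to about 70 µM; nearly all actives have a fitted effect of over 45% in size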
# Method in brief: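 Cytotoxicity counter screen: CellTiter-Fluor signal (30 min, 37 C) in 4000 HepG2 cells/well carrying the DRE-luciferase reporter, following 24 h compound exposure at 37 C.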
# [4] = target: Peroxisome proliferator-activated receptor gamma (Homo sapiens) (UniProt P37231); experiment: qHTS assay to identify small molecule antagonists of the peroxisome proliferator-activated receptor gamma (PPARg) signaling pathway (AID 743191; calls by dose curve; note: series mostly up to about 63 µM; nearly all actives have a fitted effect of over 30% in size)
# Method in brief: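 Beta-lactamase reporter under UAS control in HEK293H PPARg-bla cells; compound treatment 17 h at 37C. Read-out: fluorescence intensity after 1 h room-temperature incubation with LiveBLAzer B/G FRET substrate.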
# [5] = qHTS assay to identify small molecule antagonists of the peroxisome proliferator-activated receptor gamma (PPARg) signaling pathway - cell viability counter screen (AID 743194); note: nearly all actives have a fitted effect of over 55% in size
# Method in brief: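 Viability was measured as CellTiter-Glo luminescence in GeneBLAzer PPARg UAS-bla HEK293H cells. These cells had been exposed 17 h at 37 C to compounds together with rosiglitazone at 50 nM final, with the beta-lactamase readout taken in the same wells.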
# [6] = qHTS assay for small molecule agonists of the antioxidant response element (ARE) signaling pathway (AID 743202; active = well fitted activation curve with a large enough effect in the signal ratio in the repeat runs, not every such curve was filed as active; the % refers to the signal ratio; note: potency is the fitted concentration of half-maximal effect)
# Method in brief: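 Beta-lactamase reporter activity, read as fluorescence intensity, reflects ARE/Nrf2 pathway induction in HepG2 cells after 16 h compound exposure at 37 C; substrate loading was 2 h at room temperature.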
# [7] = qHTS assay for small molecule agonists of the antioxidant response element (ARE) signaling pathway - cell viability counter screen (AID 743203; calls by dose curve; note: nearly all actives have a fitted effect of over 55% in size)
# Method in brief: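 Cytotoxicity was tested in parallel with the ARE reporter screen. ARE-bla HepG2 cells were exposed to compounds for 16 hrs, and viability was taken from CellTiter-Glo luminescence.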
# [8] = qHTS assay for small molecule activators of the heat shock response signaling pathway - cell viability counter screen (AID 743209); note: nearly all actives have a fitted effect of over 50% in size; note: potency is the fitted concentration of half-maximal effect
# Method in brief: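 Cytotoxicity counter screen run in parallel with the HSE beta-lactamase reporter, using the same wells. HeLa HSE-bla cells received compound for 5 h at 37 C; ATP-based CellTiter-Glo luminescence was measured after 30 min at room temperature.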
# [9] = qHTS assay for small molecule activators of the heat shock response signaling pathway (AID 743210; active = well fitted activation curve with a large enough effect in the signal ratio in the repeat runs, with a control signal flat, not every such curve was filed as active; the % refers to the signal ratio;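 note: HeLa cells with beta-lactamase reporter driven by heat shock elements; series mostly up to about 63 µM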)
# Method in brief: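 Fluorescence from a cleaved B/G FRET substrate (2.5 h, room temp) reports HSE-driven beta-lactamase in HeLa cells treated 5 h at 37 C with DMSO-dissolved compounds.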
# [10] = qHTS assay to identify small molecule agonists of the peroxisome proliferator-activated receptor delta (PPARd) signaling pathway - cell viability counter screen (AID 743211); note: nearly all actives have a fitted effect of over 55% in size
# Method in brief: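 PPARd-bla HEK293H cells (UAS-beta-lactamase reporter) were treated with compounds for 17 h at 37 C. Viability was then read in the same wells by CellTiter-Glo luminescence after 30 min at room temperature.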
# [11] = target: Peroxisome proliferator-activated receptor delta (Homo sapiens) (UniProt Q03181); experiment: qHTS assay to identify small molecule agonists of the peroxisome proliferator-activated receptor delta (PPARd) signaling pathway (AID 743212; calls by dose curve)
# Method in brief: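 Steps: seed PPARd-bla HEK293H cells; incubate 5 h, 37 C, 5% CO2; add compounds in DMSO; incubate, 37 C; add LiveBLAzer B/G FRET substrate; hold 2 h at room temperature; measure fluorescence.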
# [12] = qHTS assay to identify small molecule antagonists of the peroxisome proliferator-activated receptor delta (PPARd) signaling pathway - cell viability counter screen (AID 743213); note: nearly all actives have a fitted effect of over 50% in size
# Method in brief: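 HEK293H PPARd UAS-bla cells, 5 h pre-incubation, compound + L165041 300 nM final, 17 h 37 C; B/G FRET substrate 2 h RT; then CellTiter-Glo 30 min RT, luminescence.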
# [13] = target: Peroxisome proliferator-activated receptor delta (Homo sapiens) (UniProt Q03181); experiment: qHTS assay to identify small molecule antagonists of the peroxisome proliferator-activated receptor delta (PPARd) signaling pathway (AID 743215; active = well fitted inhibition curve with a large enough effect in the signal ratio in the repeat runs, not every such curve was filed as active; the % refers to the signal ratio;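 note: cells stimulated with agonist L165041 at 300 nM final during compound exposure; series mostly up to about 62 µM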)
# Method in brief: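 Cells: HEK293H with a UAS-driven beta-lactamase reporter responsive to PPARd. Compounds were co-added with L165041 (300 nM, final) and incubated 17 h at 37 C before a 2 h room-temperature FRET substrate step and fluorescence reading.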
# [14] = qHTS assay to identify small molecule agonists of the farnesoid-X-receptor (FXR) signaling pathway - cell viability counter screen (AID 743218); note: nearly all actives have a fitted effect of over 45% in size
# Method in brief: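 Cells were seeded, left 5 h at 37 C and 5% CO2, then dosed with compound in DMSO for 16 h. After the beta-lactamase FRET read, CellTiter-Glo was added and luminescence measured 30 min later.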
# [15] = target: Vitamin D3 receptor (Homo sapiens) (UniProt P11473); experiment: qHTS assay to identify small molecule agonists of the vitamin D receptor (VDR) signaling pathway (AID 743222; calls by dose curve)
# Method in brief: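 Cells carrying a VDR-driven beta-lactamase reporter are seeded at 2,000 per well and rested 4 h. Compounds in DMSO are added for 16 h at 37C, and FRET substrate fluorescence is measured after 2 h at room temperature.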
# [16] = target: Vitamin D3 receptor (Homo sapiens) (UniProt P11473); experiment: qHTS assay to identify small molecule antagonists of the vitamin D receptor (VDR) signaling pathway (AID 743223; active = well fitted inhibition curve with a large enough effect in the signal ratio in the repeat runs, not every such curve was filed as active; the % refers to the signal ratio)
# Method in brief: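 VDR-bla cells were plated, incubated 4 h at 37C, then given compound and 1alpha,25-dihydroxyvitamin D3 (3 nM final). After 16 h at 37C, LiveBLAzer B/G FRET substrate was added for 2 h at room temperature and fluorescence read.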
# [17] = target: Bile acid receptor (Homo sapiens) (UniProt Q96RI1); experiment: qHTS assay to identify small molecule antagonists of the farnesoid-X-receptor (FXR) signaling pathway (AID 743217; active = well fitted inhibition curve with a large enough effect in the signal ratio in the repeat runs, not every such curve was filed as active; the % refers to the signal ratio)
# Method in brief: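 Cells carrying a UAS-driven beta-lactamase reporter (GeneBLAzer FXR-UAS-bla HEK 293T) were plated and rested 5 h at 37 °C. Compounds in DMSO were added alongside chenodeoxycholic acid agonist at 50 uM final and left 16 h at 37 °C before FRET substrate readout.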
# [18] = qHTS assay to identify small molecule antagonists of the farnesoid-X-receptor (FXR) signaling pathway - cell viability counter screen (AID 743221; active = well fitted cell-killing curve with a large enough effect in the repeat runs, not every such curve was filed as active; note: nearly all actives have a fitted effect of over 50% in size)
# Method in brief: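 FXR-UAS-bla HEK 293T cells were treated with test compounds plus chenodeoxycholic acid (50 uM final) for 16 h at 37 C. Cell viability in the same wells was then read as CellTiter-Glo luminescence after 30 min at room temperature.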
# [19] = target: Peroxisome proliferator-activated receptor gamma (Homo sapiens) (UniProt P37231); experiment: qHTS assay to identify small molecule agonists of the peroxisome proliferator-activated receptor gamma (PPARg) signaling pathway (AID 743094; active = well fitted activation curve with a large enough effect in the signal ratio in the repeat runs, not every such curve was filed as active; the % refers to the signal ratio)
# Method in brief: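 Cells from the PPARg UAS-bla HEK293H line are plated and incubated 5 h at 37C. Compounds in DMSO are pinned in and left 17 h at 37C. LiveBLAzer B/G substrate is then added for 1 h at room temperature before fluorescence is measured.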
# [20] = target: Bile acid receptor (Homo sapiens) (UniProt Q96RI1); experiment: qHTS assay to identify small molecule agonists of the farnesoid-X-receptor (FXR) signaling pathway (AID 743220; active = well fitted activation curve with a large enough effect in the signal ratio in the repeat runs, not every such curve was filed as active; the % refers to the signal ratio)
# Method in brief: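 FXR-UAS-bla HEK 293T cells carrying a UAS-driven beta-lactamase reporter were plated for 5 h at 37C/5% CO2, then exposed to DMSO-dissolved Tox21 10K compounds for 16 h at 37C. A LiveBLAzer B/G FRET substrate was loaded for 2 h at room temperature before fluorescence reading.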
# Chain of Vitamin D3 receptor (Homo sapiens) (P11473 whole entry, looked up): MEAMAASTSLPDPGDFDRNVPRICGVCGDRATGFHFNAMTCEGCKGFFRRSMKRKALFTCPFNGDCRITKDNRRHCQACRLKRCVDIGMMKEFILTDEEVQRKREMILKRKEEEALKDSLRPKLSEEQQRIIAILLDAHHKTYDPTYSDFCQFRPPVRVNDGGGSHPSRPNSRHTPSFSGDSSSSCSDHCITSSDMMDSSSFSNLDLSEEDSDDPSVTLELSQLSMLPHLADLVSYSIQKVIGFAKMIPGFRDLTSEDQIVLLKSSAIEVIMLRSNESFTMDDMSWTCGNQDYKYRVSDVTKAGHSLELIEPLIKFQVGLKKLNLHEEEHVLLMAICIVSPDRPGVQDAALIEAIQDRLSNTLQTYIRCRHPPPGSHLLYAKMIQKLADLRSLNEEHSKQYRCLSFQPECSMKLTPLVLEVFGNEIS
# Chain of Peroxisome proliferator-activated receptor gamma (Homo sapiens) (P37231 whole entry, looked up): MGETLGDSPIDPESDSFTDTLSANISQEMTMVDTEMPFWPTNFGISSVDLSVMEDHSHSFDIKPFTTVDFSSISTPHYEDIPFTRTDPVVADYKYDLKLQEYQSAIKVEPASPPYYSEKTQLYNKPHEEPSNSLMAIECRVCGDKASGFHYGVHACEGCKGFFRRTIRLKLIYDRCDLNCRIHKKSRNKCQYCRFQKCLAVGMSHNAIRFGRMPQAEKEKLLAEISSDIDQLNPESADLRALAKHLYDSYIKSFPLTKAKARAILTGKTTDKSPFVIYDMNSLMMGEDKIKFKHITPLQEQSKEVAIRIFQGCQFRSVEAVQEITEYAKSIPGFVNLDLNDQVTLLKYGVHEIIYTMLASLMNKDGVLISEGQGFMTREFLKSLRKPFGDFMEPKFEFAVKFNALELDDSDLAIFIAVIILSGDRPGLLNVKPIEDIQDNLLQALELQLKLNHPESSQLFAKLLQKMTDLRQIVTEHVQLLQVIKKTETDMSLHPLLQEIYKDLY
# Chain of Peroxisome proliferator-activated receptor delta (Homo sapiens) (Q03181 whole entry, looked up): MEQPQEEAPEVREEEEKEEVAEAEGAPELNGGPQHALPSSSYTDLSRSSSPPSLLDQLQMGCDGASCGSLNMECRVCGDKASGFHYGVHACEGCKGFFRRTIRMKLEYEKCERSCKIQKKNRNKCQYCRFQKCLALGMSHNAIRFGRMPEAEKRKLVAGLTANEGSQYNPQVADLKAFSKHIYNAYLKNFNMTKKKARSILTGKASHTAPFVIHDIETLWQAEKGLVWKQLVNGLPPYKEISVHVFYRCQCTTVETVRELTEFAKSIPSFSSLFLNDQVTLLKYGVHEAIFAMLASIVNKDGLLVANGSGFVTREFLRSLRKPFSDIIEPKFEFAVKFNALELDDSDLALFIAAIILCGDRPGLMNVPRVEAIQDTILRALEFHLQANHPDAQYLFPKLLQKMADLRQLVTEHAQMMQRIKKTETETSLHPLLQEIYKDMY
# Chain of Bile acid receptor (Homo sapiens) (Q96RI1 whole entry, looked up): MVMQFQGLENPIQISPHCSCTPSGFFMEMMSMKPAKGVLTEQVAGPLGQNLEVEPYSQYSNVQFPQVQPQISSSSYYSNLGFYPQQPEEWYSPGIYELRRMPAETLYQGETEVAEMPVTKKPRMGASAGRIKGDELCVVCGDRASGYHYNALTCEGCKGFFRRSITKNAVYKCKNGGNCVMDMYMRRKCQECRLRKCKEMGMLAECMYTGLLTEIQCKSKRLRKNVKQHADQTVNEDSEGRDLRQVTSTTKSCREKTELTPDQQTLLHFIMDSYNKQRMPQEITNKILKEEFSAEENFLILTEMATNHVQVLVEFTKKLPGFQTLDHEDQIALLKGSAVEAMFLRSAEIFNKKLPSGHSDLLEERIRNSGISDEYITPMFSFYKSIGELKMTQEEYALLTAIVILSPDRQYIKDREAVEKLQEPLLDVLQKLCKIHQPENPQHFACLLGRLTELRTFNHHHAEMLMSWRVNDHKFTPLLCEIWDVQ
# Chain of Aryl hydrocarbon receptor (Homo sapiens) (P35869 whole entry, looked up): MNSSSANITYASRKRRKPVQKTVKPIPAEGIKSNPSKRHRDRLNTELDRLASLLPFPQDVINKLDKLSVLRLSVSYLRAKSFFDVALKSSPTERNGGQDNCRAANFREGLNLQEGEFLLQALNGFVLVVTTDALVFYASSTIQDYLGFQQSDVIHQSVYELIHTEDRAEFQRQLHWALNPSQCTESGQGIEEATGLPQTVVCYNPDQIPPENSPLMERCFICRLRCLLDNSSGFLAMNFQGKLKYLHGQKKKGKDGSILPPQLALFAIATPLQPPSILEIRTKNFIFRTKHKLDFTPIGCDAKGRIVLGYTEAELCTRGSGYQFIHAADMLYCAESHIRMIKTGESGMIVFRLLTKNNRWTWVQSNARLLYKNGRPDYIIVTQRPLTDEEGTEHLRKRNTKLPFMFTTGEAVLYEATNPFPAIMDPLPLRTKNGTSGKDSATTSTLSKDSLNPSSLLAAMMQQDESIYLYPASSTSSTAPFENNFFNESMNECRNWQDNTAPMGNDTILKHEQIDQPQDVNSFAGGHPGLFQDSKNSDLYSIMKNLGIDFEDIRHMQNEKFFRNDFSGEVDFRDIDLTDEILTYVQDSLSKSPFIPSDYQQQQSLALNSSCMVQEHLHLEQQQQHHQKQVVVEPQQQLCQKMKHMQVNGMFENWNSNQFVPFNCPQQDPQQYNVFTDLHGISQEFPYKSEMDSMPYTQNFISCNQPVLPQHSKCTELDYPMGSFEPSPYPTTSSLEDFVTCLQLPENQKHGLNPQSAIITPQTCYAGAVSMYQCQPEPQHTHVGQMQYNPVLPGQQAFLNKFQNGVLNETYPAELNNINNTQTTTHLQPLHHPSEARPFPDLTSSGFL
SMILES,outcome [1],Potency [2],outcome [3],outcome [4],outcome [5],Potency [6],outcome [7],Potency [8],outcome [9],outcome [10],outcome [11],outcome [12],outcome [13],outcome [14],outcome [15],outcome [16],outcome [17],outcome [18],outcome [19],outcome [20]
O=c1[nH]c(=O)c2cn[nH]c2[nH]1,inactive,inactive,inactive,inactive,inactive,inactive,inactive,inactive,inactive,inactive,inactive,inactive,inactive,inactive,inactive,inactive,,,,
Cc1cccc(N)n1,inactive,inactive,inactive,inactive,inactive,inactive,inactive,,inactive,inactive,inactive,,,,inactive,,inactive,inactive,,
CC(C)(O)CCCC1=CCC(C=O)CC1 (stereo not drawn),inactive,inactive,inactive,,inactive,,inactive,inactive,inactive,inactive,inactive,inactive,inactive,inactive,,inactive,,inactive,inactive,
CC/C=C/CCCCCCCCCCOC(C)=O,inactive,inactive,inactive,,,inactive,inactive,inactive,inactive,inactive,inactive,inactive,inactive,inactive,inactive,inactive,,inactive,inactive,
O=C1c2ccccc2C(=O)N1CO,inactive,inactive,inactive,inactive,,inactive,inactive,inactive,inactive,inactive,inactive,,inactive,inactive,,,,inactive,,
O=C(CCBr)N1CCN(C(=O)CCBr)CC1,inactive,inactive,inactive,inactive,inactive,13.3 µM (active),inactive,inactive,inactive,inactive,inactive,inactive,inactive,inactive,inactive,inactive,inactive,inactive,,inactive
Nc1ccc(C(=O)NCC(=O)O)cc1,inactive,inactive,inactive,inactive,,inactive,inactive,inactive,inactive,inactive,inactive,inactive,inactive,inactive,inactive,inactive,,inactive,,
Cc1ccc2ccccc2n1,inactive,inactive,inactive,inactive,inactive,inactive,inactive,inactive,,inactive,,inactive,inactive,,inactive,inactive,,inactive,,
CC(=O)c1ccc2ccc3ccccc3c2c1,inactive,60.8 µM (active),inactive,inactive,,inactive,inactive,inactive,,inactive,inactive,inactive,,inactive,inactive,inactive,inactive,,,inactive
COc1ccc(Cl)cc1C,inactive,inactive,inactive,,,inactive,inactive,,inactive,inactive,,inactive,,,inactive,,,,inactive,
CCCCCCCCOCCC#N,inactive,inactive,inactive,inactive,inactive,,inactive,inactive,inactive,inactive,,inactive,,inactive,inactive,inactive,,inactive,,
Cc1cc(C)c(C)c(C)c1,inactive,inactive,inactive,,inactive,inactive,inactive,inactive,,inactive,inactive,inactive,inactive,inactive,inactive,inactive,inactive,inactive,inactive,inactive
Cc1ccc(Br)cc1,inactive,inactive,inactive,inactive,,inactive,inactive,inactive,inactive,inactive,inactive,inactive,inactive,,inactive,inactive,,,,
C=CCCCCCCCCCCCCCC,inactive,inactive,inactive,inactive,inactive,,inactive,inactive,inactive,inactive,inactive,inactive,inactive,inactive,inactive,inactive,,inactive,,
COc1cc(C(=O)NC2CCCNC2)cc(OC)c1OC (stereo not drawn),inactive,inactive,inactive,inactive,,inactive,inactive,inactive,inactive,inactive,,,,inactive,inactive,inactive,inactive,inactive,,inactive
C=CCCCCCCCCOC(C)=O,inactive,inactive,inactive,,inactive,inactive,inactive,,inactive,inactive,,,,inactive,,,inactive,inactive,inactive,inactive
CCCC(=O)C(CC)Sc1ccoc1C (stereo not drawn),inactive,inactive,inactive,inactive,inactive,inactive,inactive,,inactive,inactive,,inactive,,,inactive,,,inactive,,
N=C(N)N,inactive,inactive,inactive,,inactive,inactive,inactive,inactive,inactive,inactive,inactive,inactive,inactive,inactive,,,,inactive,inactive,
CCCCS,inactive,inactive,inactive,,inactive,inactive,inactive,inactive,inactive,inactive,inactive,inactive,inactive,inactive,inactive,inactive,,inactive,inactive,
CC(C)(C)C(=O)NCCCC(=O)O,inactive,inactive,inactive,,inactive,inactive,inactive,inactive,inactive,inactive,inactive,inactive,inactive,inactive,inactive,inactive,,inactive,inactive,
O=C(c1ccccc1)c1cccc(O)c1,inactive,inactive,inactive,,,,inactive,,inactive,inactive,inactive,inactive,,inactive,inactive,inactive,,inactive,inactive,
O=C(OOC(=O)c1ccccc1)c1ccccc1,inactive,inactive,inactive,,inactive,inactive,inactive,,inactive,inactive,inactive,inactive,inactive,inactive,,,,inactive,inactive,
CCCCOCCCC,inactive,inactive,,,inactive,inactive,inactive,inactive,inactive,inactive,,inactive,,inactive,inactive,inactive,,,inactive,
NNC(=O)OCc1ccccc1,inactive,,inactive,,,,inactive,inactive,inactive,inactive,inactive,inactive,inactive,inactive,inactive,inactive,,inactive,,
Nc1nc(Cl)cc(Cl)n1,inactive,,inactive,,inactive,,inactive,55 µM (active),,inactive,,inactive,inactive,,inactive,,inactive,inactive,,inactive
CC(=O)OCC(=O)[C@@]1(O)CC[C@H]2[C@@H]3CCC4=CC(=O)C=C[C@]4(C)[C@H]3[C@@H](O)C[C@@]21C,inactive,,inactive,,inactive,inactive,inactive,,,inactive,inactive,inactive,,inactive,inactive,inactive,,inactive,,
Cc1ccccc1C#N,inactive,inactive,,inactive,inactive,,inactive,inactive,inactive,inactive,inactive,inactive,inactive,inactive,inactive,inactive,inactive,,,inactive
CC(C)C[P+](C)(CC(C)C)CC(C)C,inactive,,inactive,inactive,inactive,inactive,inactive,inactive,,inactive,inactive,inactive,inactive,inactive,inactive,inactive,inactive,,inactive,inactive
